From the supplement of paper PMC3342239
Counter-ions that a name gives are not always drawn.

test system: Saccharomyces cerevisiae; assay: fraction of cells in G1 phase (DNA content, flow cytometry); higher = more cells with unreplicated DNA (G1 delay); conditions: temperature: 30 C; YPD; JTY2953 pdr5 snq2 (sensitized); drug added to: cultures diluted from stationary phase; 6-7 h
In short: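 Yeast (S. cerevisiae) in YPD at 30°C was treated with library drugs, and cells were then fixed in ethanol, stained with SYTOX Green and counted by flow cytometry over 10,000 events. Sensitized JTY2953 diluted 1∶200 from an overnight culture got a final 20 µg/ml and was fixed 6–7 h later; other runs dosed dividing JTY2953 (fixed at 6 h) or BY4741 (fixed at 4.33 h). G1 fraction means the Dean-Jett-Fox G1 peak area relative to the G1 and G2/M areas together.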

Row | SMILES | fraction of cells in G1 phase
1 | Clc1ccc2c(c1)C(N1CCNCC1)=Nc1ccccc1O2 [Amoxapine] (63.737 µM) | 0.581
2 | CCC[C@@H]1C[C@@H](C(=O)N[C@@H]([C@H]2O[C@H](SC)[C@H](O)[C@@H](O)[C@H]2O)[C@@H](C)O)N(C)C1 [Lincomycin] (49.195 µM) | 0.539
3 | CC[C@H](C)C(=O)O[C@H]1C[C@H](O)C=C2C=C[C@H](C)[C@H](CC[C@@H]3C[C@@H](O)CC(=O)O3)[C@H]21 [Pravastatin lactone] (49.1976 µM) | 0.451
4 | C[C@]12CC[C@@H]3c4ccc(O)cc4C[C@@H](CCCCCCCCC[S+]([O-])CCCC(F)(F)C(F)(F)F)[C@H]3[C@@H]1CC[C@@H]2O (stereo partly specified) [Fulvestrant] (32.9606 µM) | 0.458
5 | Nc1c2c(nc3ccccc13)CCCC2O (stereo unspecified) [Hydroxytacrine maleate] (93.3405 µM) | 0.513
6 | COc1cc2nc(N3CCN(C(=O)c4ccco4)CC3)nc(N)c2cc1OC [Prazosin HCl] (47.6417 µM) | 0.487
7 | CCOC(=O)/C=C(C)/C=C/C=C(C)/C=C/c1c(C)cc(OC)c(C)c1C [Etretinate] (56.4185 µM) | 0.557
8 | CN(Cc1ccc(C(C)(C)C)cc1)Cc1cccc2ccccc12 [Butenafine] (62.9964 µM) | 0.405
9 | N.N.O=C([O-])C[O-].[Pt+2] [Nedaplatin] (65.9657 µM) | 0.545
10 | CN1CCc2cccc3c2[C@H]1Cc1ccc(O)c(O)c1-3 [Apomorphine r (-)] (74.8137 µM) | 0.483
11 | O=C(NCCO[N+](=O)[O-])c1cccnc1 [Nicorandil] (94.7066 µM) | 0.516
